Our source for the Potency and outcome values is PubChem BioAssay (Tox21).

The structures appear in SMILES notation. Where “and” joins values, the source holds several entries; their conditions need not be identical. Identical values can stand only once. Results filed as inconclusive are left out. The source holds several records for some structures; these can differ, active in one and inactive in another. Calls of active or inactive are those of the source. Unless noted, the call rests on the fitted dose curve; in most records, active means well fitted curve in the direction sought with a large enough effect in the repeat runs; inconclusive means weak or mixed curves; inactive means no such curve, though single readings can be large; an effect the other way counts as inactive or inconclusive.

A short description of experiment [1]: A CellTox Green Cytotoxicity Assay to monitor cytotoxicity in HepG2 cells - 8 hour (AID 1224890). Further: nearly all actives have a fitted effect of over 45% in size. An outline of the steps: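 HepG2 cells were seeded together with the CellTox Green dye at 600 cells/well, left 5 h at 37 C/5% CO2, then given compounds in DMSO. Fluorescence from dye bound to dead-cell DNA was read repeatedly over 40 h of treatment at 37 C.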
A short description of experiment [2]: qHTS assay to identify small molecule antagonists of the estrogen receptor alpha (ER-alpha) signaling pathway using the BG1 cell line in the presence of 0.1 nM 17-beta-estradiol - cell viability counter screen (AID 1259241). Further: nearly all actives have a fitted effect of over 40% in size. An outline of the steps: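 CellTiter-Fluor read (30 min, 37C) on ER-alpha/ERE-luc VM7Luc4E2 cells; 22 hr compound treatment; agonist 0.1 nM E2 final; same-well multiplex.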
(In general: In qHTS, concentration-response curves come from the screen itself.)

The nature of experiment [3]: qHTS assay to identify small molecule antagonists of the androgen receptor (AR) signaling pathway using the MDA cell line in the presence of 0.5 nM R1881 - cell viability counter screen (AID 1259242). Further: nearly all actives have a fitted effect of over 45% in size. An outline of the steps: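 MDA-kb2 cells (human breast carcinoma, stably carrying MMTV-luciferase reporter) were exposed to compounds with 0.5 nM R1881 (final) for 16 hr at 37C, 0% CO2; viability then read as live-cell protease fluorescence (CellTiter-Fluor, 30 min) in the same wells.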

Experiment [4] deals with Estrogen receptor (Homo sapiens) (UniProt P03372). Nature of the experiment: qHTS assay to identify small molecule antagonists of the estrogen receptor alpha (ER-alpha) signaling pathway using the BG1 cell line in the presence of 0.1 nM 17-beta-estradiol (AID 1259244). Further: nearly all actives have a fitted effect of over 50% in size. An outline of the steps:
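VM7Luc4E2 cells (endogenous full-length ER-alpha, stable 4xERE-luciferase) were grown 5 days in phenol red-free medium with charcoal-stripped FBS, then exposed 22 h at 37C to compounds plus 0.1 nM (final) 17beta-estradiol; ONE-Glo luminescence read-out.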

Experiment [5] is described as follows: qHTS assay to identify small molecule phospholipidosis (PLD) inducers (AID 1259344; active means well fitted curve in the direction sought with a large enough effect; an effect the other way counts as inactive or inconclusive). An outline of the steps: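 HepG2 cells on collagen I, attached 4 h at 37 C, were co-treated with compound and LipidTOX Red dye for 24 h at 37 C, then fixed with paraformaldehyde plus Hoechst 33342 and imaged by high-content microscopy for phospholipid accumulation.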
Experiment [6] can be described thus: qHTS assay to identify small molecule HDAC inhibitors (AID 1259364). Further: nearly all actives have a fitted effect of over 45% in size. Further: potency means the concentration at half of the fitted maximal effect. An outline of the steps:
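Wild-type HCT-116 cells were plated overnight, exposed to compounds for 2 h at 37 °C, then given HDAC-Glo class I/II luminogenic reagent for 30 min at room temperature before luminescence was read.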

Experiment [7] can be described thus: qHTS assay to identify small molecule HDAC inhibitors - cell viability counter screen (AID 1259365). Further: series mostly up to about 92 µM; nearly all actives have a fitted effect of over 50% in size. An outline of the steps: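 To flag cytotoxic hits, 1,500 wild-type HCT-116 cells per well, plated the day before, receive test compounds for 2hr at 37 C before CellTiter-Glo reagent and a luminescence read.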
A short description of experiment [8]: qHTS assay to identify small molecule agonists of the sonic hedgehog signaling (Shh) pathway - cell viability counter screen (AID 1259366). Further: nearly all actives have a fitted effect of over 50% in size. An outline of the steps:
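Fluorescence from CellTiter-Fluor reports live cells in this counter screen. NIH/3T3-derived Gli1-Luc reporter cells receive test compounds for 24hr at 37C; reagent goes in at 23hr.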

Experiment [9] can be described thus: qHTS assay to identify small molecule antagonists of the sonic hedgehog signaling (Shh) pathway - cell viability counter screen (AID 1259367). Further: nearly all actives have a fitted effect of over 55% in size. An outline of the steps:
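NIH/3T3-derived Gli1-Luc reporter cells (2,000 per well) rested 4 hr at 37 C, then received DMSO compounds plus conditioned medium. After 23 hr of treatment, CellTiter-Fluor was added for 1 hr at 37C and fluorescence read.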

Experiment [10] is described as follows: qHTS assay to identify small molecule agonists of the sonic hedgehog signaling (Shh) pathway (AID 1259368; calls by dose curve; further: series mostly up to about 92 µM; nearly all actives have a fitted effect of over 15% in size). An outline of the steps:
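NIH/3T3-derived 3T3Gli1-Luc cells carrying a stably integrated Gli1 response element–firefly luciferase reporter were plated, left 4 hr at 37 C, then given compounds in DMSO for 24 hr. Luminescence was read 30 min after adding luciferase reagent.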

Experiment [11] is described as follows: qHTS assay to identify small molecule antagonists of the sonic hedgehog signaling (Shh) pathway (AID 1259369; calls by dose curve; further: nearly all actives have a fitted effect of over 45% in size; further: potency means the concentration at half of the fitted maximal effect). An outline of the steps: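 NIH/3T3-derived 3T3Gli1-Luc cells with stably integrated Gli1-Luc reporter were preincubated 4hr at 37 C, then given compounds in DMSO plus Shh conditioned medium and incubated 24hr. Firefly luciferase luminescence read after 30min reagent at room temperature.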

In experiment [12] the target is Estrogen receptor beta (Homo sapiens) (UniProt Q92731). The experiment can be described thus: qHTS assay to identify small molecule agonists of the estrogen receptor beta (ER-beta) signaling pathway (AID 1259377; active means well fitted activation curve with a large enough effect in the signal ratio in the repeat runs, not every such curve was filed as active; the % refers to the signal ratio). An outline of the steps:
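Screening used GripTite ER-beta-UAS-bla cells held in 2% charcoal-stripped FBS medium. After overnight (16 hr) compound incubation at 37C, beta-lactamase activity was detected with a FRET substrate by fluorescence.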

The target is the same in experiment [13]. The experiment can be described thus: qHTS assay to identify small molecule antagonists of the estrogen receptor beta (ER-beta) signaling pathway (AID 1259378; active means well fitted inhibition curve with a large enough effect in the signal ratio in the repeat runs, not every such curve was filed as active; the % refers to the signal ratio; further: potency means the concentration at half of the fitted maximal effect). An outline of the steps: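 ER-beta-UAS-bla HEK293T (GripTite) cells in 2% charcoal-stripped FBS medium were preincubated 6 hr at 37C, dosed with compound, then stimulated with 1 nM E2 (final) for 16 hr; beta-lactamase reporter read by B/G FRET fluorescence after 2 hr substrate loading.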

A short description of experiment [14]: qHTS assay to identify small molecule agonists of the estrogen receptor beta (ER-beta) signaling pathway - cell viability counter screen (AID 1259380). Further: nearly all actives have a fitted effect of over 30% in size. Further: potency means the concentration at half of the fitted maximal effect. An outline of the steps: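 ER-beta-UAS-bla HEK293T cells in medium with 2% charcoal-stripped FBS were preincubated 6 hr at 37C, dosed with compound in DMSO for 16 hr, then after the bla read, CellTiter-Glo was added for 30 min at room temperature; luminescence recorded.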

A short description of experiment [15]: qHTS assay to identify small molecule antagonists of the estrogen receptor beta (ER-beta) signaling pathway - cell viability counter screen (AID 1259382). Further: series mostly up to about 92 µM; nearly all actives have a fitted effect of over 55% in size. An outline of the steps: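 ER-beta-UAS-bla HEK293T cells (2,000/well, 2% charcoal-stripped FBS) were pre-incubated 6 hr at 37C, then given compound plus 1nM final 17-beta-estradiol for 16 hr. Viability was read in the same wells by CellTiter-Glo luminescence after 30 min at room temperature.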

For experiment [16], the target named is Estrogen receptor (Homo sapiens) (UniProt P03372). The experiment can be described thus: qHTS assay to identify small molecule agonists of the estrogen receptor alpha (ER-alpha) signaling pathway in the presence of an antagonist (AID 1259383; calls by dose curve; further: top concentration of the series differs between compounds; nearly all actives have a fitted effect of over 15% in size). An outline of the steps:
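VM7Luc4E2 cells (endogenous full-length ER-alpha, 4×ERE-luciferase) were precultured 5 days in phenol red-free medium with 10% charcoal-stripped FBS, given 10.0nM ICI-182,780 (final), then treated with compounds at 15 concentrations for 22hr at 37C; luminescence read with ONE-Glo.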

Experiment [17] is described as follows: qHTS assay to identify small molecule agonists or antagonists of the thyroid stimulating hormone receptor (TSHR) signaling pathway - wild type cell line counter screen (AID 1259384; calls by dose curve). An outline of the steps: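 Wild-type HEK293 cells were plated 18 h at 37 C/5% CO2, pin-dosed with compound plus Ro20-1724 medium, held 30 min at room temperature, then given cAMP-d2 and anti-cAMP-cryptate; fluorescence was read after 1 h. Fifteen concentrations, triplicate.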

For experiment [18], the target named is Thyrotropin receptor (Homo sapiens) (UniProt P16473). The experiment can be described thus: qHTS assay to identify small molecule antagonists of the thyroid stimulating hormone receptor (TSHR) signaling pathway (AID 1259385; calls by dose curve; further: nearly all actives have a fitted effect of over 20% in size). An outline of the steps: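 TSHR-HEK293 cells were plated and held 18 h at 37C/5% CO2, then given compound plus Ro20-1724 and stimulated with TSH at 1.5 ng/mL final. After 30 min at room temperature, cAMP was detected with cAMP-d2/anti-cAMP-cryptate (1 h) by fluorescence.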
Sequence of Thyrotropin receptor (Homo sapiens) (P16473 whole entry, looked up): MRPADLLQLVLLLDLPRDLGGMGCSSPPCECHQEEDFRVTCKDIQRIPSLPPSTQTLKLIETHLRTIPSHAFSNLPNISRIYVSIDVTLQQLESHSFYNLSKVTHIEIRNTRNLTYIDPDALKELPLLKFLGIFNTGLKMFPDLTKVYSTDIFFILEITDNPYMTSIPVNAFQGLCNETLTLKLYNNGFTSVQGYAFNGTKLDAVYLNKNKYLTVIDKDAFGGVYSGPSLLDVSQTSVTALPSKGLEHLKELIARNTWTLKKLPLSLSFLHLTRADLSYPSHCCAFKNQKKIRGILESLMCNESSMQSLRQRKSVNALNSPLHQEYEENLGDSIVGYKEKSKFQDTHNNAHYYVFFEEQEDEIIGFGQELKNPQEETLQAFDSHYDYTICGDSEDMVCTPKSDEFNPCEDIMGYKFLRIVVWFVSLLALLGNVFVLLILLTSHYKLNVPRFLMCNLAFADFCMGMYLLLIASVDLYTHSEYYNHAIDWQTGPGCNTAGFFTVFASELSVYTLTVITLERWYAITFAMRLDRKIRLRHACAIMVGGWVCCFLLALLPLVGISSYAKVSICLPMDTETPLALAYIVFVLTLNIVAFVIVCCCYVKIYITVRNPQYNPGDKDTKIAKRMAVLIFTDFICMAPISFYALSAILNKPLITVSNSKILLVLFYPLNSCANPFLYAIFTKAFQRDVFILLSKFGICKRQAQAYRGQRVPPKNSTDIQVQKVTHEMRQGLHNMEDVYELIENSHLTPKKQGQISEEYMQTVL

In experiment [19] the target is Androgen receptor (Homo sapiens) (UniProt P10275). Nature of the experiment: qHTS assay to identify small molecule antagonists of the androgen receptor (AR) signaling pathway using the MDA cell line in the presence of 0.5 nM R1881 (AID 1259243). Further: nearly all actives have a fitted effect of over 50% in size. An outline of the steps:
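MDA-kb2 human breast carcinoma cells carrying an MMTV-luciferase reporter (AR- and GR-responsive) were plated, rested 5 hr at 37C, dosed with compounds, then stimulated with 0.5 nM R1881 (final) for 16 hr; luminescence was read after ONE-Glo.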

Experiment [20] in a line: qHTS assay to identify small molecule agonists of the androgen receptor (AR) signaling pathway in the presence of an antagonist - cell viability counter screen (AID 1259379). Further: series mostly up to about 92 µM; nearly all actives have a fitted effect of over 25% in size. An outline of the steps: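 MDA-kb2 human breast carcinoma cells (stable MMTV-luciferase, AR/GR responsive) were seeded 3,000 cells/well, pre-incubated 5 hr at 37C without CO2, then given 3.0uM nilutamide and compounds at 15 concentrations for 16 hr. Viability was read by CellTiter-Fluor fluorescence.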

Sequence of Androgen receptor (Homo sapiens) (P10275 whole entry, looked up): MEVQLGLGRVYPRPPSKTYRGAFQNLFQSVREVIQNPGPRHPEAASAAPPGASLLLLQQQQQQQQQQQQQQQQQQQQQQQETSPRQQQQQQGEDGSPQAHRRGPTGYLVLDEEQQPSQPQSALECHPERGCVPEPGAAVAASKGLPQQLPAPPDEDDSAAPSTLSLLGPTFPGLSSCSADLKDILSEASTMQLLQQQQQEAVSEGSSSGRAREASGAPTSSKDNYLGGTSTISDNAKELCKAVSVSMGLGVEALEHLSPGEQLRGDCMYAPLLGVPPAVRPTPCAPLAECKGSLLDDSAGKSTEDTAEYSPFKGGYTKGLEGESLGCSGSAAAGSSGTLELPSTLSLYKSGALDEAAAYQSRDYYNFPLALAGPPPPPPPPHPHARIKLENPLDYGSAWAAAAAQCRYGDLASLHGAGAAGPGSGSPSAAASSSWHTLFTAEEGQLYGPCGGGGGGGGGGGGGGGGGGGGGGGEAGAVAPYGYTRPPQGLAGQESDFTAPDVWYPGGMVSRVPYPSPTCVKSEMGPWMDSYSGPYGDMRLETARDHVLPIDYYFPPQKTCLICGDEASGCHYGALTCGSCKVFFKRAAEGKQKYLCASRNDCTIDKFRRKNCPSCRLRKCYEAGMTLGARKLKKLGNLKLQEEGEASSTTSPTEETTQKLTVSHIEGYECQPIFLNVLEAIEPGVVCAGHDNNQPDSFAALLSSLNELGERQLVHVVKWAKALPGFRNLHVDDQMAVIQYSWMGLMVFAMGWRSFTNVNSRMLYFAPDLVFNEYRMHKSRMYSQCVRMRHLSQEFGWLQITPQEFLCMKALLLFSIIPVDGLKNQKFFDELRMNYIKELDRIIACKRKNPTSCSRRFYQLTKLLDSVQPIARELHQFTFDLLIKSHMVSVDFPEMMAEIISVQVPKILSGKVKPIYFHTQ
Sequence of Estrogen receptor (Homo sapiens) (P03372 whole entry, looked up): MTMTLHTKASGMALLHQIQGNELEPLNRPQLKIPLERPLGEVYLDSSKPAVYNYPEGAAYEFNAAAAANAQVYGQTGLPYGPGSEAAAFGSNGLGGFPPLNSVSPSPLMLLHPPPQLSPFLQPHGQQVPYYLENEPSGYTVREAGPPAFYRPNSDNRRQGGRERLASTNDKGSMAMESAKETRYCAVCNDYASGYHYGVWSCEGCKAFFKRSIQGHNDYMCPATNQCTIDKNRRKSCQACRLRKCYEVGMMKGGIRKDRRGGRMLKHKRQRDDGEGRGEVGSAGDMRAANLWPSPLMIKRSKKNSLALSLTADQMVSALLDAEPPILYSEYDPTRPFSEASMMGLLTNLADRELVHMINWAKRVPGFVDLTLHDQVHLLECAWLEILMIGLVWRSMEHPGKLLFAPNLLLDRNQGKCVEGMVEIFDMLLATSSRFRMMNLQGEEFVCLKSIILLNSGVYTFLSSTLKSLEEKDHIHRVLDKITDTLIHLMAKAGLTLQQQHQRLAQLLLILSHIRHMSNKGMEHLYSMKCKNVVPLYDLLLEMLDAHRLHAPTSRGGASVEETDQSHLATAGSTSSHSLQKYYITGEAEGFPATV
Sequence of Estrogen receptor beta (Homo sapiens) (Q92731 whole entry, looked up): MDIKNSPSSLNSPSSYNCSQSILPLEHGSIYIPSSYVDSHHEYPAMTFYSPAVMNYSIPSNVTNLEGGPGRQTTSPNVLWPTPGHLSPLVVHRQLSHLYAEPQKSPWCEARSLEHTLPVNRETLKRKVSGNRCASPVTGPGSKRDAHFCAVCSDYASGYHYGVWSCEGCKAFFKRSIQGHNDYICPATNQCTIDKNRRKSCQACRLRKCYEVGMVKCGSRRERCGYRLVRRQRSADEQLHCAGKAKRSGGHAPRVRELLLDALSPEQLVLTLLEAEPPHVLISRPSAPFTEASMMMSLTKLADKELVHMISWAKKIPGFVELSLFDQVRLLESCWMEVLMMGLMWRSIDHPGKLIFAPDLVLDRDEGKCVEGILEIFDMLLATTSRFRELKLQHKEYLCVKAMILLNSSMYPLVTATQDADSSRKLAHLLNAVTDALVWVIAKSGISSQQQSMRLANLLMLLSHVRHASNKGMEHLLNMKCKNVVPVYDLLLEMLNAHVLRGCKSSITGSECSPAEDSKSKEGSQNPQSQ

Turning to `CC1=C(/C=C/C(C)=C/C=C/C(C)=C/CO)C(C)(C)CCC1`, the Potency entry in experiment [1], in experiment [2], in experiment [3], in experiment [4], in experiment [6] and in experiment [8] was “inactive” each time. Besides, the Potency entry in experiment [9], in [12], in [14], in experiment [15] and in experiment [16] was “inactive” throughout. For the same compound, the result in experiment [5], in [7], in experiment [10], in experiment [17] and in [18] was inactive. Also, the Potency was 15.5 µM (active) in experiment [11]; “inactive and 64.4 µM (active)” in experiment [13].
Turning to `CCc1ccc(O)cc1`, the Potency entry in experiment [1], in experiment [2], in experiment [3], in experiment [6], in experiment [8] and in [9] was “inactive” throughout. The Potency entry in experiment [11], in experiment [12], in experiment [13], in [20], in experiment [14] and in [15] was “inactive” in each case. For the same compound, the result in experiment [19], in experiment [7], in experiment [10], in [17] and in [18] was inactive.
In the case of `CC(C)(CO)COC(=O)C(C)(C)CO`, the Potency result in [1], in experiment [2], in [3], in [4], in experiment [6] and in [8] was “inactive” in each case. Also, the Potency entry in experiment [9], in experiment [11], in experiment [12], in [13], in [20] and in experiment [14] was “inactive” throughout. Also, the Potency entry in experiment [15] and in experiment [16] was “inactive” throughout. In addition, the outcome in experiment [19], in [7], in experiment [10], in [17] and in [18] was inactive.
Consider `NCCNCCNCCNCCN`, for which the Potency entry in [1], in [2], in experiment [3], in experiment [6], in [8] and in experiment [9] was “inactive” in each case. Besides, the Potency result in [11], in experiment [12], in [13], in [20], in experiment [14] and in experiment [15] was “inactive” each time. In addition, the result in experiment [19], in experiment [5], in [7], in experiment [10], in experiment [17] and in [18] was inactive.
Consider `CCCCC/C=C\C/C=C\CCCCCCCC(=O)OC`, for which the Potency entry in experiment [1], in experiment [2], in experiment [3], in experiment [4], in [6] and in experiment [8] was “inactive” throughout. For the same compound, the Potency entry in experiment [9], in [12], in experiment [13], in experiment [20], in [15] and in experiment [16] was “inactive” each time. The call in experiment [7], in [10], in experiment [17] and in experiment [18] was inactive. Further, the Potency entry in experiment [11] was “inactive and 24.3 µM (active)”; in experiment [14], “inactive and 48.6 µM (active)”.
Turning to `Cn1c([N+](=O)[O-])cnc1COC(N)=O`, the Potency result in experiment [1], in experiment [2], in experiment [3], in experiment [4], in experiment [6] and in experiment [8] was “inactive” throughout. Moreover, the Potency result in experiment [9], in experiment [11], in experiment [12], in experiment [13], in experiment [20] and in experiment [14] was “inactive” throughout. Also, the Potency result in [15] and in [16] was “inactive” each time. The result in experiment [5], in experiment [7] and in experiment [10] was inactive.
Take `CC(=O)Nc1ccc(C(=O)O)cc1`: the Potency entry in experiment [1], in [2], in experiment [3], in experiment [4], in [6] and in [8] was “inactive” each time. The Potency result in experiment [9], in [11], in [12], in experiment [13], in experiment [20] and in experiment [14] was “inactive” in each case. The Potency result in [15] and in experiment [16] was “inactive” each time. In addition, the result in experiment [5], in experiment [7], in [10], in experiment [17] and in experiment [18] was inactive.
Take `O=c1c(-c2ccc(O)cc2)coc2cc(O)ccc12`: the Potency entry in experiment [1], in experiment [2], in experiment [3], in [4], in experiment [8] and in experiment [9] was “inactive” each time. Besides, the Potency entry in experiment [15] is “inactive”. For the same compound, the outcome in [19], in experiment [7], in experiment [10], in experiment [17] and in experiment [18] was inactive. In addition, the Potency in experiment [6] was 5.39 µM (active) and 6.11 µM (active); in [11], 13.5 µM (active) and 19.3 µM (active).
